Measurements from PubChem BioAssay (EPA / NIEHS).
Activity calls are given as the source filed them. The calls were made as follows: active = hit-call score of the fitted dose curve at least 0.9, where 1 is the maximum; inactive = score below 0.9.

Experiment: ATG_M_19_CIS: Attagene CIS-FACTORIAL HepG2 Assay for M19 Transcription Factor (Internal Marker) (AID 2282939)
Conditions: HepG2 Attagene CIS-FACTORIAL M19 internal marker reporter; actives raise or lower the signal
Protocol: ATG_CIS is a cell-based, multiplexed-readout assay that uses HepG2, a human liver cell line, with measurements taken at 24 hours after chemical dosing in a 24-well plate.ATG_M_19_CIS is one of 52 assay component(s) measured or calculated from the ATG_CIS assay. It is designed to make measurements of mRNA induction, a form of inducible reporter, as detected with fluorescence intensity signals by Reverse transcription polymerase chain reaction (RT-PCR) and Capillary electrophoresis technology.Data from the assay component ATG_M_19_CIS was analyzed into 1 assay endpoint. This assay endpoint, ATG_M_19_CIS, was analyzed with bidirectional fitting relative to DMSO as the negative control and baseline of activity. Using a type of inducible reporter, measures of mRNA for gain or loss-of-signal activity can be used to understand the background control at the transcription factor-level as they relate to the gene . Furthermore, this assay endpoint can be referred to as a secondary readout, because this assay has produced multiple assay endpoints where this one serves a background control function. To generalize the intended target to other relatable targets, this assay endpoint is annotated to the background measurement intended target family, where the subfamily is internal marker.
Human liver HepG2 cells are transiently transfected with multiple reporter transcription units (MRTUs) in 6-well plates using FuGene 6 reagent (Roche; 3 ml FuGene/1 mg DNA). The MRTU constructs are regulated by a cis-regulating element (promoter). […] A major difference between the CIS and TRANS system is that in CIS activities of endogenous TFs are measured, whereas the TRANS assay evaluates changes in activities of exogenous, chimeric NR-Gal4 proteins. […] At the end of 24 hour incubation, total RNA was isolated using TriZol reagent (Invitrogen). The isolated RNA is then reverse-transcribed using oligo(dT) primer and Mo-MLV reverse transcriptase (Invitrogen) with DNAse I (Ambion) treatment for 30 min. The one-tenth of the produced cDNA was amplified by PCR using Taq DNA polymerase (Invitrogen) and two reporter sequence-specific primers. The PCR products were fluorescently labeled by primer extension with 6-arboxyfluorescein (6-FAM) 5'-labeled reporter sequence-specific primer (2 min at 95 C, 20 s at 68 C and 10 min at 72 C) and these products were digested with 5U of HpaI (New England Biolabs) for 2h at 37 C. The fragments were purified using Qiaquick PCR columns (Qiagen), analyzed on an ABI 3130xL genetic analyzer (Applied Biosystems) with peak positions identified by using a set of X-rhodamine (ROX)-labeled MapMarker1000 molecular weight standards (BioVentures). The raw capillary electrophoresis data was processed using Attagraph software (Attagene).

**Q.** Which outcome does the source give for Oc1ccc2c(c1)-c1ccccc1C2 here?
**A.** inactive

**Q.** For CC(C)CCO, which outcome is on record?
**A.** inactive

**Q.** Which outcome does the source give for CCN(C(=O)c1cc(C)cc(OC[C@H](C)Nc2ccncc2)c1)C(C)C here?
**A.** inactive

**Q.** With CCCCCCCCCCCCc1ccccc1 as the molecule, how does the outcome read?
**A.** inactive

**Q.** Which outcome does the source give for CCOC(=O)CC(CC(=O)OCC)(OC(C)=O)C(=O)OCC here?
**A.** inactive

**Q.** With Cc1ccc(S(=O)(=O)O)cc1C as the molecule, how does the outcome read?
**A.** inactive

**Q.** Which outcome does the source give for CCNc1ccccc1 here?
**A.** inactive

**Q.** With CCCCC(CC)COC(=O)c1ccc(C(=O)OCC(CC)CCCC)cc1 (stereo not given) as the molecule, how does the outcome read?
**A.** inactive

**Q.** With COCCOc1cc2cc(C(=O)NC3CCN(C(C)C)CC3)n(CC(=O)Nc3ccc(Cl)cn3)c2cn1 as the molecule, how does the outcome read?
**A.** inactive

**Q.** Which outcome does the source give for O=C1CCCCCN1 here?
**A.** inactive

**Q.** For Clc1nc(Cl)c(Cl)c(Cl)c1Cl, which outcome is on record?
**A.** inactive

**Q.** For O=P(OC(CCl)CCl)(OC(CCl)CCl)OC(CCl)CCl, which AC50 is on record?
**A.** 149 µM (active)

**Q.** For CC(C)CCCCCCOC(=O)c1ccc(C(=O)OCCCCCCC(C)C)c(C(=O)OCCCCCCC(C)C)c1, which outcome is on record?
**A.** inactive

**Q.** Which outcome does the source give for O=C(O)c1cccc(Oc2ccccc2)c1 here?
**A.** inactive

**Q.** With CC1(C)C(=O)N(Br)C(=O)N1Br as the molecule, how does the outcome read?
**A.** inactive

**Q.** For CCCN(C1CCN(C(=O)C2CCNCC2)CC1)[C@@H]1CCc2ccc(OC)cc2C1, which outcome is on record?
**A.** inactive

**Q.** Which outcome does the source give for CCCCCCCCCCCCCCCO here?
**A.** inactive

**Q.** Which outcome does the source give for C=CCCCCCCCCC(=O)O here?
**A.** inactive

**Q.** Which AC50 does the source give for O=C(CCCCCCCCc1cccnc1)N1CCC(C=C(c2ccccc2)c2ccccc2)CC1 here?
**A.** 59.4 µM (active)

**Q.** For Cc1ccc(C)c(O)c1, which outcome is on record?
**A.** inactive

**Q.** For CCCC(=O)OCC, which outcome is on record?
**A.** inactive

**Q.** Which outcome does the source give for CN(C)c1ccc(N=NS(=O)(=O)O)cc1 here?
**A.** inactive

**Q.** With CCn1nc(Cc2ccccc2)cc1C1CCN(C[C@H]2C[C@H](N(C)[C@@H](C(=O)O)C(C)C)C[C@@H]2c2cccc(F)c2)CC1 as the molecule, how does the outcome read?
**A.** inactive

**Q.** Which outcome does the source give for COc1cccc(-c2ccc(/C=C\CN3CCCCCC3)cc2Cl)c1 here?
**A.** inactive

**Q.** For C=CC(=C)CCC=C(C)C, which outcome is on record?
**A.** inactive

**Q.** For COC(=O)c1ccccc1O, which outcome is on record?
**A.** inactive

**Q.** Which outcome does the source give for COc1ccc(/C=C/S(=O)(=O)NC(=O)c2ccc(C)cc2Cl)cc1 here?
**A.** inactive

**Q.** With CC(=O)OC[C@H]1O[C@@](COC(C)=O)(O[C@H]2O[C@H](COC(C)=O)[C@@H](OC(C)=O)[C@H](OC(C)=O)[C@H]2OC(C)=O)[C@@H](OC(C)=O)[C@@H]1OC(C)=O as the molecule, how does the outcome read?
**A.** inactive

**Q.** Which outcome does the source give for Cn1c(=O)cc(Oc2ccc(F)cc2F)c2cnc(NCC(C)(C)O)nc21 here?
**A.** inactive

**Q.** For Cc1ccc(O)cc1, which outcome is on record?
**A.** inactive

**Q.** With O=C1OC(=O)C2C3C=CC(C3)C12 (stereo not given) as the molecule, how does the outcome read?
**A.** inactive

**Q.** For CCCCCCCCO, which outcome is on record?
**A.** inactive

**Q.** For CNCc1ccc(NC(=O)c2c[nH]c3c2C(=O)CCC3)cc1, which outcome is on record?
**A.** inactive

**Q.** Which outcome does the source give for Cc1c(-c2cccnc2)c2ccccc2n1CCCCC(=O)O here?
**A.** inactive

**Q.** For NC(=O)NO, which outcome is on record?
**A.** inactive

**Q.** With O=C(O)c1cc(N=Nc2ccc(S(=O)(=O)Nc3ccccn3)cc2)ccc1O as the molecule, how does the outcome read?
**A.** inactive

**Q.** Which outcome does the source give for CC(C)=CCCC(C)=CC=O here?
**A.** inactive

**Q.** With CCCCCCc1ccc(O)cc1O as the molecule, how does the outcome read?
**A.** inactive

**Q.** Which outcome does the source give for Nc1ccc(Nc2ccccc2)cc1 here?
**A.** inactive

**Q.** Which outcome does the source give for CC(C)CCCCCCCOC(=O)CCCCC(=O)OCCCCCCCC(C)C here?
**A.** inactive
